According to PubChem BioAssay (NCI):
This is part of a sample that, as a whole, favours compounds with a hit. Of some 83,000 tested, about 20% had one in any assay.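 Single-dose data. Exposure time 48 hours. Values below 10 considered active.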 Unmarked numbers belong to inactive results. Active and inactive are the calls of the source.

Assays:
Assay in all cases: NCI-60 one-dose screen, 48 h (100 = growth as untreated, 0 = no growth, -100 = all killed)
Details in all cases: 10 µM unless noted
HCT-15 colon = test system: HCT-15 colon
HT29 colon = test system: HT29 colon
SNB-75 CNS = test system: SNB-75 CNS
SNB-19 CNS = test system: SNB-19 CNS
U251 CNS = test system: U251 CNS
PC-3 prostate = test system: PC-3 prostate
SK-MEL-5 melanoma = test system: SK-MEL-5 melanoma
UACC-62 melanoma = test system: UACC-62 melanoma
LOX IMVI melanoma = test system: LOX IMVI melanoma
SK-MEL-28 melanoma = test system: SK-MEL-28 melanoma
SK-MEL-2 melanoma = test system: SK-MEL-2 melanoma
EKVX NSCLC = test system: EKVX NSCLC
SN12C renal = test system: SN12C renal
UO-31 renal = test system: UO-31 renal
TK-10 renal = test system: TK-10 renal
ACHN renal = test system: ACHN renal
CAKI-1 renal = test system: CAKI-1 renal
CCRF-CEM leukemia = test system: CCRF-CEM leukemia
MOLT-4 leukemia = test system: MOLT-4 leukemia
A498 renal = test system: A498 renal

Compound | growth (HCT-15 colon) | growth (HT29 colon) | growth (SNB-75 CNS) | growth (SNB-19 CNS) | growth (U251 CNS) | growth (PC-3 prostate) | growth (SK-MEL-5 melanoma) | growth (UACC-62 melanoma) | growth (LOX IMVI melanoma) | growth (SK-MEL-28 melanoma) | growth (SK-MEL-2 melanoma) | growth (EKVX NSCLC) | growth (SN12C renal) | growth (UO-31 renal) | growth (TK-10 renal) | growth (ACHN renal) | growth (CAKI-1 renal) | growth (CCRF-CEM leukemia) | growth (MOLT-4 leukemia) | growth (A498 renal)
COc1ccc(C2=Nc3c/c(=C\c4c(O)[nH]c5cc(Cl)ccc45)ccc3=N2)cc1 | 55.8% | 39.8% | 41.6% | 95.1% | 74.3% | 43.3% | 60.7% | 67.5% | 90.6% | 47% | 54.4% | 80.7% | 96.5% | 58.6% | 114% | 76.9% | 75.9% | 54.8% | 83.9% | 
C#CCOc1ccc2ncnc(Nc3cccc(NC(=O)CCl)c3)c2c1 | 50.6% | 33.5% | 68.9% | 71.8% | 62.2% | 70% | 68.3% | 60.6% | -68.1% (active) | 90.6% | 69.7% | 92.9% | 69.4% | 59.5% | 73.4% |  | 81.2% | 16.1% | 18.1% | 89.1%
Oc1c(I)cc(-c2nc3ccccc3s2)cc1CN(Cc1ccccn1)Cc1ccccn1 | 22% | 21.3% | 40.1% | 20.9% | 8.16% (active) | 28.3% | -78.3% (active) | 10.5% | 3.14% (active) | 37.5% | 14.8% | 8.07% (active) | 17.3% | -26.6% (active) | 14.5% | 8.93% (active) | 5.39% (active) | 7.86% (active) | 0.129% (active) | 
Cc1cc2oc(=O)cc(CP(=O)(O)O)c2cc1O | 96% | 106% | 75.3% | 93.6% | 98.5% | 94.9% | 99.2% | 90.7% | 98.7% | 98.4% | 102% | 97.1% | 93.5% | 70.4% | 107% | 101% | 90.9% | 103% | 104% | 
C=C1C(=O)O[C@H]2[C@H]1CC/C(COC(=O)NCCCCCCCCNC(=O)OC/C1=C/CC[C@@]3(C)O[C@H]3[C@H]3OC(=O)C(=C)[C@@H]3CC1)=C\CC[C@@]1(C)O[C@@H]21 | -83.9% (active) | -67.1% (active) | -19.8% (active) | 6.51% (active) | -48.2% (active) | -64.3% (active) | -85.3% (active) | -70.8% (active) | -78.2% (active) | -75.3% (active) | -57.5% (active) | -82.4% (active) | -68.7% (active) | -92.4% (active) | -97.9% (active) | -93.2% (active) | -90.1% (active) | -47.3% (active) | -27.5% (active) | 
COc1cc2c(c(OC)c1OC)C(=O)N[C@@H]1[C@@H](O)[C@@H](O)[C@H](O)C[C@@H]21 | 104% | 107% | 102% | 99% | 98.9% | 96.5% | 104% | 94.1% | 97.7% | 111% | 117% | 103% | 104% | 87.1% | 98.5% | 99.7% | 94.1% | 104% | 104% | 
COc1ccc2c(c1)c(-c1nonc1-c1c[nH]c3ccc(Br)cc13)cn2C | 22.2% | 11.9% | 63.3% | 52.2% | 34.9% | 43.8% | 57.1% | 38.2% | 22.4% | 61% | 46.9% | 31.6% | 59.3% | 40.8% | 58.2% |  | 34.3% | 33.5% | 17.6% | 27.4%
O=C(Nc1ccccc1O)c1ccccc1Nc1ccnc(C(F)(F)F)c1 | 104% | 124% | 90.7% | 107% | 102% | 94.4% | 70.7% | 57.7% | 89.3% | 117% | 104% | 93% | 87.3% | 66.2% | 136% |  | 98.3% | 84.8% | 74.5% | 
O=c1[nH]c(-c2ccc(Cl)cc2)cn1-c1ccc(-n2cc(-c3ccc(Cl)cc3)[nH]c2=O)cc1 | 98.8% | 102% | 98.1% | 93.5% | 104% | 77.5% | 101% | 87.5% | 103% | 101% | 95.9% | 109% |  | 105% | 103% | 102% | 65.1% | 107% | 107% | 109%
Cc1ccc(/C=C2\CN(C(=O)C(Cl)Cl)C/C(=C\c3ccc(C)cc3)C2=O)cc1 | -39.2% (active) | -5.72% (active) | -30.2% (active) | -53.7% (active) | -94.9% (active) | -49.3% (active) | -81.8% (active) | -67.2% (active) | -92.2% (active) | -56.1% (active) | -5.43% (active) | -48.7% (active) |  | -100% (active) | -63.1% (active) | -97.8% (active) | -49.6% (active) | 9.16% (active) | 0.0942% (active) | -89.3% (active)
CC/C=C\C/C=C/C=C1/C(=O)C=C[C@@H]1C/C=C\CCCC(=O)OC | 4.13% (active) | 2.21% (active) | 93.4% | 62.3% | 28.7% | 30.2% | 70.1% | -6.19% (active) | -70% (active) | 36.7% | 92.6% | 99.4% |  | 28.2% | 31.6% | 14.1% | 29.7% | 1.18% (active) | 5.5% (active) | 109%
O=C1C(Cl)=C(NCCN2CCOCC2)C(=O)c2ncccc21 | -38% (active) | -27.6% (active) | 88.3% | 17.3% | 29.6% | 38.1% | -94.1% (active) | -51.2% (active) | -57.3% (active) | -84.3% (active) | -23.8% (active) | -78.9% (active) |  | -75.7% (active) | 28.3% | -42.5% (active) | 88.5% | 5.23% (active) |  | 74.2%
Clc1ccc(-c2cn3ccsc3n2)c(Cl)c1Cl | 89.5% | 105% | 86.4% | 105% | 91% | 93.5% | 79.8% | 67.7% | 80.7% | 120% | 88.6% | 65.2% |  | 70.1% | 105% | 90.1% | 71.8% | 93.6% | 80.4% | 76.7%
COc1cc(Nc2c3ccc(Cl)cc3nc3ccc(OC)cc23)c2ncccc2c1 | 23.8% | 38.1% | 70.1% | 66.6% | 31.5% | 38% | 33% | 36.4% | 29.3% | 50% | 78.6% | 39.2% |  | 26.9% | 44.7% | 31.2% | 32.2% | 26.9% | 39.3% | 62.4%
O[C@@H](c1cc(C(F)(F)F)nc2c(C(F)(F)F)cccc12)[C@H]1CCCCN1 | 77.5% | 53.8% | 36.6% | 54.8% | 47.7% | 49.4% | 82% | 56.2% | 29.4% | 98.3% | 77% | 69.7% |  | 50.4% | 66% | 37.8% | 76.5% | 73% | 31.8% | 60%
CN1C(=O)/C(=C/c2ccc(C(=O)Nc3ncc(Cc4ccc(F)cc4)s3)cc2)SC1=S | 22.4% | 29.5% | 40.3% | 60.5% | 65.2% | 52.4% | 17.6% | 9.34% (active) | 15.4% | 58% | 71.2% | 48.4% | 61.8% | 46.5% | 53.5% |  | 16.3% | 47.8% | 39.6% | 35%
